# Of roughly 7,900 targets only a part is listed; those with a hit were picked by preference. About 0.6% of all pairs of compound and target were hits. Unmarked numbers belong to inactive results.
# Assays:
# Experiment in all cases: log2 fold change, soluble protein after heating vs DMSO (PISA); higher = thermal stabilisation; K562 cells, 10 uM, 30 min; active = over 0.2 and 3.5 SD of the protein, either way, in both replicates (recomputed)
# bafetinib = compound: Cc1ccc(NC(=O)c2ccc(CN3CC[C@H](N(C)C)C3)c(C(F)(F)F)c2)cc1Nc1nccc(-c2cncnc2)n1 [bafetinib]
# Procedure, shortened: (§1)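 Thermal stability values are relative to control samples and come from duplicates. They are expressed as log2 fold changes. For measurement, K562 cells (2×10^6 cells/mL) received 10 μM compound for 30 min, and aliquots were heated for 3 min over 48°C-58°C, pooled, and extracted at 4°C in PBS with 0.5% NP-40. Soluble protein, the supernatant after 21,000xg for 90 min, was quantified by TMTpro 16plex LC-MS/MS with equalised channel sums.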
# [1] = compound: Cc1cccc(CC(=O)N2CCc3c2ccc(-c2cn(C)c4ncnc(N)c24)c3F)n1
# Procedure, shortened: as §1
# nilotinib = compound: Cc1cn(-c2cc(NC(=O)c3ccc(C)c(Nc4nccc(-c5cccnc5)n4)c3)cc(C(F)(F)F)c2)cn1 [nilotinib]
# Procedure, shortened: as §1
# [2] = compound: Cc1nc(Nc2n[nH]c3c2CN(C(=O)N[C@H](CN(C)C)c2ccccc2)C3(C)C)c2sccc2n1
# Procedure, shortened: as §1
# dasatinib = compound: Cc1nc(Nc2ncc(C(=O)Nc3c(C)cccc3Cl)s2)cc(N2CCN(CCO)CC2)n1 [dasatinib]
# Procedure, shortened: as §1
# [3] = compound: Cc1ncc(-c2ccnc(Nc3ccc(S(C)(=O)=O)cc3)n2)n1C(C)C
# Procedure, shortened: as §1
# [4] = compound: Cn1cc(-c2ccc3c(c2)CCN3C(=O)Cc2cccc(C(F)(F)F)c2)c2c(N)ncnc21
# Procedure, shortened: as §1
# [5] = compound: Cn1cc(-c2ccc3nnc(C(F)(F)c4ccc5ncccc5c4)n3n2)cn1
# Procedure, shortened: as §1
# tipifarnib = compound: Cn1cncc1[C@@](N)(c1ccc(Cl)cc1)c1ccc2c(c1)c(-c1cccc(Cl)c1)cc(=O)n2C [tipifarnib]
# Procedure, shortened: as §1
# mubritinib = compound: FC(F)(F)c1ccc(/C=C/c2nc(COc3ccc(CCCCn4ccnn4)cc3)co2)cc1 [mubritinib]
# Procedure, shortened: as §1
# UniProt Q5SSJ5, sequence (Q5SSJ5 whole entry, looked up): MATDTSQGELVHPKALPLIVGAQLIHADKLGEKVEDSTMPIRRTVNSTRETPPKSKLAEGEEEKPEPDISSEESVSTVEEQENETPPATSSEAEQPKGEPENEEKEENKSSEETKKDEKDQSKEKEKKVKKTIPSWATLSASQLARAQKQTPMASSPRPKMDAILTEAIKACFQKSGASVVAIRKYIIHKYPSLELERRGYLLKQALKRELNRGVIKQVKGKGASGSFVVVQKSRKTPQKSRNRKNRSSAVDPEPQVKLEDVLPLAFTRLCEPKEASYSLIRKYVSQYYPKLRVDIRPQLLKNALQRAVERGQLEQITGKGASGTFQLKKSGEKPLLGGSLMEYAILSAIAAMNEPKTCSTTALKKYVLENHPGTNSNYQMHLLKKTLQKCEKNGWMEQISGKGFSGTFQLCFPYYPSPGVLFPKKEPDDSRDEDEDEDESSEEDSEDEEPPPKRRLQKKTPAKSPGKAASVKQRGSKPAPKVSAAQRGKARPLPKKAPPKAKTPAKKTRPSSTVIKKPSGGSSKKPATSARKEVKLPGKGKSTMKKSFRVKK
# UniProt P16278, sequence (P16278 whole entry, looked up): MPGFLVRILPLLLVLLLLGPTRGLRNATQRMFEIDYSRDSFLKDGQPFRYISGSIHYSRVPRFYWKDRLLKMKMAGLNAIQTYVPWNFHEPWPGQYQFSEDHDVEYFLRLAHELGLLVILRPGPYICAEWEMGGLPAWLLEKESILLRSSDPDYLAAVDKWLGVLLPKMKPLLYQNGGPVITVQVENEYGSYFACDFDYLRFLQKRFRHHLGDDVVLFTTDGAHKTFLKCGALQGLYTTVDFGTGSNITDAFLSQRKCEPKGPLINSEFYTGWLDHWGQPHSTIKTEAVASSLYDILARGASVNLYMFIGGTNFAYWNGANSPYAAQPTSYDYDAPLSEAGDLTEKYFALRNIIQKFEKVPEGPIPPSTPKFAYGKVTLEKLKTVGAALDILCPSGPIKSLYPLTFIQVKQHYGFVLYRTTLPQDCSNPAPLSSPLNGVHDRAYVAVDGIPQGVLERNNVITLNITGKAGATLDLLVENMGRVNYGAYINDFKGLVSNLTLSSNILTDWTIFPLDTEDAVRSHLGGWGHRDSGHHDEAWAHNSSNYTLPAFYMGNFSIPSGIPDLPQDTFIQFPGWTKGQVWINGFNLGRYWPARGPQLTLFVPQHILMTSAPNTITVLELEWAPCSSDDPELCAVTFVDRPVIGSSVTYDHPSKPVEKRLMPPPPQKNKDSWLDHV
# UniProt Q13547, sequence (Q13547 whole entry, looked up): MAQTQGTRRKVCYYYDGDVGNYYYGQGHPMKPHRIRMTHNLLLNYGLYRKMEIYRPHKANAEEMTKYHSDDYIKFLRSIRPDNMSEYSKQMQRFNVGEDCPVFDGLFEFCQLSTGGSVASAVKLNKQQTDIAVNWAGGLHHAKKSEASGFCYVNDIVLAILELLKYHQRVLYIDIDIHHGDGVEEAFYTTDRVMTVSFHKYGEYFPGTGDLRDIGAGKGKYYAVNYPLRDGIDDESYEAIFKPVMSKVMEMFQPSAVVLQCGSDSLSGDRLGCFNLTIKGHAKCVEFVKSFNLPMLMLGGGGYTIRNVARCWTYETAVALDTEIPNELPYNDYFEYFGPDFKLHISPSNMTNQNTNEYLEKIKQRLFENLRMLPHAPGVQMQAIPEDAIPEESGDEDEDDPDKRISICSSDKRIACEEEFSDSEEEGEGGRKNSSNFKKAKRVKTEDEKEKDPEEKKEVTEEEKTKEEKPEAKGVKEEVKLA
# UniProt O94925, sequence (O94925 whole entry, looked up): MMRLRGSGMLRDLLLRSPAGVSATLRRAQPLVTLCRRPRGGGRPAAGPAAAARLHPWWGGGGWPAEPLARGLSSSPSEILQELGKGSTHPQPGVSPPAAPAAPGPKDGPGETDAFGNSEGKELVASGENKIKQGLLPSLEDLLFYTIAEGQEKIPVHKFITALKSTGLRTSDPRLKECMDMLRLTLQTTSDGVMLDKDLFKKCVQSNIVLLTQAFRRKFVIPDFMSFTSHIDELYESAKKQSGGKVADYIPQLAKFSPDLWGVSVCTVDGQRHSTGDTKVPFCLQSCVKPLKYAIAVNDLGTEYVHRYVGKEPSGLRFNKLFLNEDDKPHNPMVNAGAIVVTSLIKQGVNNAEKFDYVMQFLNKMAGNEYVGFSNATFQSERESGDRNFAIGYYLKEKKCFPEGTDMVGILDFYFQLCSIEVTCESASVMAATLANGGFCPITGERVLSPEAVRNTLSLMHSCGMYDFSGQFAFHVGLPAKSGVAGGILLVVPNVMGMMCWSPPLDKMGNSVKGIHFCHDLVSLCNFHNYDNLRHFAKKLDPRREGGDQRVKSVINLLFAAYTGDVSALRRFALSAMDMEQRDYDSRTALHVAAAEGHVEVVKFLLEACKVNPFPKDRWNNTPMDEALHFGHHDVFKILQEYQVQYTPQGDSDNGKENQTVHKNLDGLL
# UniProt Q9BXW9, sequence (Q9BXW9 whole entry, looked up): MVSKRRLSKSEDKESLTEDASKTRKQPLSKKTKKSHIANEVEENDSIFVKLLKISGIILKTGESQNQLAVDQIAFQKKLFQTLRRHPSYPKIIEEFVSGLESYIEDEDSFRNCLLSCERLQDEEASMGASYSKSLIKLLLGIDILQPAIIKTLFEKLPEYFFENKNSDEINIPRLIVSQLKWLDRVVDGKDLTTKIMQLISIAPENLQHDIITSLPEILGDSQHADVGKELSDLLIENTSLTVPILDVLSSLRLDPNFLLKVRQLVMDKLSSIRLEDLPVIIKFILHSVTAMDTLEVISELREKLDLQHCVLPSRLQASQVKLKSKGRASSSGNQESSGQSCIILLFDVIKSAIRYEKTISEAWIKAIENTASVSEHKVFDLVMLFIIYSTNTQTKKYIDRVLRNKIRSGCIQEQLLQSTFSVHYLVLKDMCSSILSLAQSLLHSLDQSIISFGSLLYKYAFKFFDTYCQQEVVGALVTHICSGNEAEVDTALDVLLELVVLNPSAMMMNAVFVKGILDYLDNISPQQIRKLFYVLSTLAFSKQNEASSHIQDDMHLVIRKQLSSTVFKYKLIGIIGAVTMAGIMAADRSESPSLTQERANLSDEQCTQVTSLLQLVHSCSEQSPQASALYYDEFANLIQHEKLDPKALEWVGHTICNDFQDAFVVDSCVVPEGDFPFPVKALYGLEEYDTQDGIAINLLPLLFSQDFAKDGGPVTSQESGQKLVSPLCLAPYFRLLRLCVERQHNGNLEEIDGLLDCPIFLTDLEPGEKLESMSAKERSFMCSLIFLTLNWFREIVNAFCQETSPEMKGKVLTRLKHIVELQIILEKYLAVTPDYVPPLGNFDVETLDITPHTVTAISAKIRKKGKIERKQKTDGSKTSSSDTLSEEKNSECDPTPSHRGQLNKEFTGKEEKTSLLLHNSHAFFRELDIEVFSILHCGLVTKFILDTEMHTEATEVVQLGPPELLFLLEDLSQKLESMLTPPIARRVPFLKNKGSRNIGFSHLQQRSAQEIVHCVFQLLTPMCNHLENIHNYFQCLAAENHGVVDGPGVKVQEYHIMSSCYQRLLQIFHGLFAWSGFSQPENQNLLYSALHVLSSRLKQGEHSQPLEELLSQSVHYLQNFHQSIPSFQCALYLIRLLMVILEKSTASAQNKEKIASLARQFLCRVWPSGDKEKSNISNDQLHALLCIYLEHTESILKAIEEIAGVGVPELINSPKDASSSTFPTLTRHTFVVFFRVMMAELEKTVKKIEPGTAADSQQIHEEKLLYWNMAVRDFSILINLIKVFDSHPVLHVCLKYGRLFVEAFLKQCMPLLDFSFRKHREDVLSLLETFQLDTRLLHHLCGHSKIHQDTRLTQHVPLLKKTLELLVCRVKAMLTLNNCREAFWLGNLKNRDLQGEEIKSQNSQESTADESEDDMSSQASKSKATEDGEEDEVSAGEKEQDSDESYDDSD
# UniProt P31150, sequence (P31150 whole entry, looked up): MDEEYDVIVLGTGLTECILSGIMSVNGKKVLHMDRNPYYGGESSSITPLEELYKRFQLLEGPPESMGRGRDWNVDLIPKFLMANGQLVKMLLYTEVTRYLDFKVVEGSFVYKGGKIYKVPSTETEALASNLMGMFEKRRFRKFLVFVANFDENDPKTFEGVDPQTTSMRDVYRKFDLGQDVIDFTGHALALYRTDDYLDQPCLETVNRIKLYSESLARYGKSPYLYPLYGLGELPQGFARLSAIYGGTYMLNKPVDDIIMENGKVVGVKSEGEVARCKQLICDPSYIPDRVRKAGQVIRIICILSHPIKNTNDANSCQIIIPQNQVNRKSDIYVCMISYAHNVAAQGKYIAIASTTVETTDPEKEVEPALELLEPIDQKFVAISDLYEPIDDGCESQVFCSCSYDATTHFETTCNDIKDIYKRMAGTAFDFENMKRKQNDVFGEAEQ
# UniProt P52597, sequence (P52597 whole entry, looked up): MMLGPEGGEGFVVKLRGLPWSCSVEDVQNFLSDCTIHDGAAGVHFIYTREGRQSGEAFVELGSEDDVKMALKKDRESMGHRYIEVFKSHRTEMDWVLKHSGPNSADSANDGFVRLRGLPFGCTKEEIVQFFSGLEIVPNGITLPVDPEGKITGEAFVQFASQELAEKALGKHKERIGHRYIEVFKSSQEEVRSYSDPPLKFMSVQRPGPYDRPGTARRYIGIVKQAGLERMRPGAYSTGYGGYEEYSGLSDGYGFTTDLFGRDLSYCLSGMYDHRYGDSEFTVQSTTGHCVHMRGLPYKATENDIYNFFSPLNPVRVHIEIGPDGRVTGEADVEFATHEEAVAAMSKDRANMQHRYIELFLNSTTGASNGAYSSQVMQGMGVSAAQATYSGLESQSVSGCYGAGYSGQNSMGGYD
# UniProt Q03014, sequence (Q03014 whole entry, looked up): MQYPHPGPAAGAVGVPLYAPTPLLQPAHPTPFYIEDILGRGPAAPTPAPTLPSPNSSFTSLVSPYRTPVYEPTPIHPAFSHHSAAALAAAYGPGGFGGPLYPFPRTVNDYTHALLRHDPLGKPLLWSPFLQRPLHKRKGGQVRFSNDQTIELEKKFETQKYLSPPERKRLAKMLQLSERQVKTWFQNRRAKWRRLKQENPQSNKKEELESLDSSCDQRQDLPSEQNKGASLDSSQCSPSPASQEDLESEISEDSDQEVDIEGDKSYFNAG
Target,log2 fold change (bafetinib),log2 fold change [1],log2 fold change (nilotinib),log2 fold change [2],log2 fold change (dasatinib),log2 fold change [3],log2 fold change [4],log2 fold change [5],log2 fold change (tipifarnib),log2 fold change (mubritinib)
GID4 (UniProt Q8IVV7),-0.059,-0.058,-0.051,0.003,-0.086,0.038,-0.042,-0.032,0.116,-0.029
HDDC2 (UniProt Q7Z4H3),-0.015,0.039,0.057,-0.005,-0.01,-0.003,0.069,-0.008,-0.091,0.043
HMGB3 (UniProt O15347),-0.057,-0.009,0.051,-0.013,0.066,0.03,0.014,-0.084,-0.024,0.01
GALNT11 (UniProt Q8NCW6),-0.055,-0.089,-0.047,-0.068,-0.022,0.076,0.069,-0.031,0.102,0.088
GDI1 (UniProt P31150),0.002,0.024,0.001,0.017,-0.053,-0.024,0.035,0.01,-0.06,0.062
GLB1 (UniProt P16278),-0.418 (active),-0.009,0.013,0.017,0.061,0.004,-0.006,0.016,0.039,-0.009
GPKOW (UniProt Q92917),-0.025,0.086,-0.057,-0.207,-0.326 (active),-0.025,0.114,0.139,-0.071,0.126
FKBP3 (UniProt Q00688),0.014,-0.03,0.028,0.041,-0.003,0.029,-0.006,0.021,-0.01,0.017
HEATR3 (UniProt Q7Z4Q2),0.058,0.389 (active),-0.045,-0.088,-0.073,-0.073,-0.008,0.138,-0.011,-0.079
HP1BP3 (UniProt Q5SSJ5),0.017,-0.082,0.055,-0.008,0.009,0.125,-0.045,-0.087,0.028,0.026
GALC (UniProt P54803),-0.507 (active),0.084,0.008,0.045,0.096,0.01,0.004,0.065,0.126,-0.005
GTF2E2 (UniProt P29084),0.031,0.03,-0.082,-0.108,-0.241,0.005,-0.016,0.044,0.051,-0.02
H2AZ1 (UniProt P0C0S5),0.173,-0.204,-0.138,-0.029,-0.092,-0.006,-0.369,-0.133,0.013,-0.083
HEXA (UniProt P06865),-0.491 (active),-0.023,-0.001,0.017,0.016,-0.036,-0.003,0.006,0.044,0.023
HAT1 (UniProt O14929),-0.115,0.017,0.004,-0.035,-0.044,-0.025,0.024,0.006,0.004,-0.033
HNRNPF (UniProt P52597),-0.013,0.056,-0.106,-0.178,-0.15,-0.066,0.024,-0.057,-0.051,-0.022
HNRNPUL2 (UniProt Q1KMD3),0,-0.083,-0.001,0.033,0.098,0.097,-0.147,-0.035,0.03,-0.137
HHEX (UniProt Q03014),-0.039,-0.024,-0.033,-0.056,0.04,0.008,0.373,0.044,-0.012,0.066
GSTO1 (UniProt P78417),0.021,0.148,-0.009,-0.021,-0.007,-0.009,0.019,-0.004,-0.014,0.018
IFI30 (UniProt P13284),-0.41 (active),0.007,0.068,0.015,0.016,-0.049,0.097,0.002,0.04,0.044
HMG20A (UniProt Q9NP66),-0.012,-0.05,-0.046,-0.02,0.052,-0.012,-0.05,-0.224,0.064,-0.021
GALNT1 (UniProt Q10472),-0.053,-0.065,-0.059,0.014,0.014,0.142,0.1,-0.093,0.019,0.029
GNG5 (UniProt P63218),0.013,-0.048,0.12,0.023,0.06,-0.051,0.027,0.169,0.027,0.039
GPX4 (UniProt P36969),0.003,0.023,0.036,-0.031,0.015,0.019,0.05,0.003,-0.046,0.033
GOLGB1 isoform 2 (UniProt Q14789),-0.022,-0.03,-0.054,0.018,0.08,-0.078,-0.077,0,0.014,0.017
GNS (UniProt P15586),-0.156,-0.002,0.003,0.037,0.006,-0.033,0.008,-0.028,0.02,-0.004
GLS (UniProt O94925),-0.021,0.025,-0.095,-0.069,-0.154,0.009,-0.081,0.003,-0.071,-0.285
FANCD2 isoform 1 (UniProt Q9BXW9),-0.06,-0.014,-0.145,0.15,-0.167,-0.119,0.126,0.1,-0.024,0.052
GAPVD1 isoform 6 (UniProt Q14C86),0.023,0.072,-0.09,-0.092,-0.15,-0.017,-0.043,-0.016,-0.135,0.028
HDAC1 (UniProt Q13547),0.306,-0.046,-0.023,-0.021,-0.091,-0.055,-0.002,-0.009,-0.078,-0.025

# From the supplement of paper PMC10849652
